Assay outcomes as filed in PubChem.
A selection: hits, their analogues and other compounds. The true share with any hit is near 8.7%.
G9a inh – inhibitors of human histone lysine methyltransferase G9a; Q96KQ7; G9a H3K9 monomethylation, AlphaScreen, 2 h; Potency, µM (top dose mostly 102 µM), without a hit: at the highest dose activity, negative = inhibition, most hits filed as inhibitors; 350,000 compounds, 8.8% hits; AID 504332; also: % is scaled to controls: 0 for no effect and ±100 for the full control effect; nearly all actives have a fitted effect of over 75% in size
Target sequence (Q96KQ7 913-1193 limits assumed): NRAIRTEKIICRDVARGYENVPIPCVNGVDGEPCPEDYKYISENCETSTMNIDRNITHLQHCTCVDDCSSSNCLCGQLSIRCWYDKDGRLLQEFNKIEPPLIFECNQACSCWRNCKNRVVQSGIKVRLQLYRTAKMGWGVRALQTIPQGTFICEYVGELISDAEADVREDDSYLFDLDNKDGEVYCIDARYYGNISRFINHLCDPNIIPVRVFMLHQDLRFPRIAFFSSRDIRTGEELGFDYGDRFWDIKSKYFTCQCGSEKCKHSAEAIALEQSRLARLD
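Using a bead-based AlphaScreen, monomethylated H3K9 product from 2 h room-temperature reactions (G9a 20 nM, peptide 500 nM, SAM 20 uM) was detected with 0.5 ug/mL rabbit anti-H3K9me1 antibody.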
Sfp inh – inhibitors of Bacillus subtilis Sfp phosphopantetheinyl transferase. Biochemical Sfp PPTase activity, qHTS. Potency, µM, inactives show largest response in the series, negative = inhibition, hits mostly inhibitors. 310,000 compounds, 3.5% hits;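 also: the enzyme is Sfp with the accession as filed and its product quenches rhodamine fluorescence; 0% = enzyme reaction without inhibitor and -100% = no enzyme wells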
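After 15 min at room temperature with compound, 15 nM Sfp received 5 uM rhodamine-CoA plus 12.5 uM BHQ-2-ybbR (50 mM Hepes pH 7.6, 10 mM MgCl2). Rate came from the fluorescence difference over 30 min, ex 525/em 598 nm.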
BAZ2B inh – BAZ2B (human) inhibition; Q9UIF8; AlphaScreen BAZ2B-H3K14Ac peptide displacement; Potency, µM (highest dose often 114 µM), inactives show top-dose activity change, negative = inhibition, most hits filed as inhibitors; 360,000 compounds, 4.4% hits; also: % is scaled to controls: 0 for no effect and ±100 for the full control effect; nearly all actives have a fitted effect of over 60% in size
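AlphaScreen displacement of biotin-H3(5-23)K14Ac peptide (50 nM final) from BAZ2B (50 nM final) in PBS pH 7.4, 0.01% Tween-20; complex preformed 30 min RT, then compounds (top 110 uM) 30 min RT, beads 20 min dark.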
12-LOX inh – inhibitors of human 12S-lipoxygenase ALOX12; purified 12hLO, xylenol orange hydroperoxide absorbance; Potency, µM (top dose mostly 108 µM), for inactives: top-dose activity change, negative = inhibition, usual class: inhibitors; 580,000 compounds, 1.1% hits; also: % is scaled to controls: 0 for no effect and ±100 for the full control effect
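Purified human 12hLO (150 nM final) in 25 mM Hepes, 0.01% Triton X-100, pH 7.0 was preincubated 15 min at room temperature with compound. Then 40 uM arachidonic acid was added, 30 min. Hydroperoxide was read by Fe-XO absorbance ratio 573/405 nm.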
HP1b binding inh – inhibitors of HP1-beta chromodomain binding to methylated histone tails. AlphaScreen HP1-beta / biotin-H3K9me3 peptide binding. Potency, µM (doses to about 114 µM), inactives show top-dose activity change, negative = inhibition, hits mostly inhibitors. 390,000 compounds, 0.56% hits; also: nearly all actives have a fitted effect of over 70% in size
Target sequence (P83916 whole entry, looked up): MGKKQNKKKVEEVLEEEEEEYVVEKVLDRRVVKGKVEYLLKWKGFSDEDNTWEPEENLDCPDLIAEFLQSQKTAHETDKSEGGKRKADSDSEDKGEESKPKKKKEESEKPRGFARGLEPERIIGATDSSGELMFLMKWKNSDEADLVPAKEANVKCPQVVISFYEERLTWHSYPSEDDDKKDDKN
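HP1-beta protein (50 nM final) preincubated 30 min at room temperature with biotinylated H3(1-18)K9me3 peptide (50 nM) in PBS pH 7.4, 0.01% Tween-20, then compound added for 30 min. AlphaScreen streptavidin donor/nickel chelate acceptor beads (10 ug/mL final), 30 min dark, luminescence read.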
JMJD2A Tudor inh – JMJD2A Tudor domain (human) inhibition | O75164 | AlphaScreen JMJD2A-Tudor / H3K4me3 peptide binding | Potency, µM (highest dose often 114 µM), for the others: at the highest dose activity change, negative = inhibition, most hits filed as inhibitors | 390,000 compounds, 4.4% hits; also: % is scaled to controls: 0 for no effect and ±100 for the full control effect; nearly all actives have a fitted effect of over 50% in size
An asterisk follows results filed as active; ? = inconclusive; · = no result given; ! = not active in a repeat; [ ] = another dose, or the depositor's remark. Calls follow the shape of the dose curve; as a rule, active = well fitted curve in the direction sought with a large enough effect; inconclusive = small, poorly fitted or top-dose-only effect, or another doubt; inactive = no such curve, though single readings can be large; an effect the other way counts as inactive or inconclusive. Potency is read from the fitted curve at half-maximal effect.

SMILES | G9a inh | Sfp inh | BAZ2B inh | 12-LOX inh | HP1b binding inh | JMJD2A Tudor inh
CCOC(=O)c1c(NC(=S)Nc2cc([N+](=O)[O-])ccc2OC)sc2c1CCCCC2 | ? | 22µM* | ? | · | · | ·
CN(Cc1cnc2nc(N)nc(N)c2n1)c1ccc(C(=O)N[C@@H](CCC(=O)O)C(=O)O)cc1 | 7.5µM*! | ? | · | ? | 30% | -6%
Cc1ccc(N2CCN(CCCN3C(=O)C4CCCN4C3=O)CC2)cc1 (stereo not drawn) | 8.9µM* | -28% | ? | ? | 24% | -21%
CCOc1ccc(C(=O)Nc2ccc(-c3nc4ccccc4[nH]3)cc2)cc1[N+](=O)[O-] | 6%[59 µM] | 11% | -25% | -17% | 61% | 79µM*
COCc1cn(C[C@H]2C[C@@H](NCc3cccc4c3OCO4)[C@H](O)[C@@H]2O)nn1 | · | · | · | 3% | · | ·
O=[N+]([O-])c1cccc(S(=O)(=O)Nc2nc3ccccc3nc2Nc2cccc(S(=O)(=O)N3CCCCC3)c2)c1 | 40µM* | -29% | ? | ? | -11% | 45µM*
O=C(Nc1ccc(-n2nncc2-c2ccco2)cc1)c1ccc(F)cc1 | 50µM* | 2% | ? | -13% | ? | ?
CC1(C)N([O-])C2=C(c3ccccc3C2=O)[N+](=O)C1(C)C | 79µM* | 5% | 13% | ? | -2% | -8%
O/C(=C\c1nc2ccccc2[nH]1)c1cccs1 | 25µM* | -12% | -30% | ? | -3%[57 µM] | -29%
O=C(NC1CC1)C1CCN(S(=O)(=O)c2ccc(Cl)cc2)CC1 | -4% | 9% | 5% | -12% | 35% | -5%
O=C(Nc1nc(-c2ccco2)c(-c2ccco2)s1)C1CCC1 | ? | 28µM* | 32µM* | 11µM* | 50µM* | 40µM*
COc1ccc(OCC(=O)Nc2ccccc2N2CCCCC2)cc1 | · | ? | 16% | 366% | 124% | 54%
CC(=O)Nc1cc(O)c2nonc2c1O | · | · | · | · | ? | 25µM*
COc1cc(-c2c(C(C)=O)c(C)nc3c2C(=O)c2ccccc2-3)cc(OC)c1OC | 7% | 10% | -1% | -5% | 15% | 5%
Nc1nc(NCCO)nc(N2CCCCCC2)c1[N+](=O)[O-] | -9% | 19% | -2% | 6% | 25% | -7%
CCC(=O)NCCSCc1cccs1 | · | · | · | -4% | · | ·
Cc1[nH]c(-c2ccc(F)cc2)cc1C(=O)N1CCN(c2ccc(Cl)cc2)CC1 | ? | -24% | ? | -10% | -28% | ?
CCCC12CN3CC(C)(CN(C1)C3c1ccco1)C2=O (stereo not drawn) | 19% | -9% | 1% | -7% | -2% | 56µM*
CCc1ccc(NC(=O)Nc2cccs2)cc1 | 10µM* | 50µM* | ? | 0% | 9% | -19%
COCc1ccccc1CNC(=O)c1nccnc1N | · | · | · | -5% | · | ·
Cc1ccc(C(C)C)cc1OCCN | · | · | · | -5% | · | ·
O=C([C@H]1C[C@H](Oc2ccccc2)CN1C(=O)NC1CCCCC1)N1CCOCC1 | · | · | · | 27% | · | ·
CCCC(=O)n1nc(-c2ccco2)nc1SCc1ccccc1 | 22% | 50µM* | 87% | · | 29% | 41%
Cc1cc(C)nc(NC(=O)c2ccc(Br)cc2)n1 | ? | 4% | -10% | 0% | -9% | -10%
CNS(=O)(=O)c1cc(NS(=O)(=O)c2cccc(Br)c2)ccc1C | · | · | · | 10% | · | ·
SMILES | G9a inh | Sfp inh | BAZ2B inh | 12-LOX inh | HP1b binding inh | JMJD2A Tudor inh
O=C(NC1CC1)c1cc2sccc2n1Cc1ccccc1Cl | · | · | · | 19% | · | ·
COc1ccccc1CC(=O)Nc1nc(-c2ccc(F)c(F)c2)cs1 | 13% | 8% | 3% | -8% | 48% | 3%
O=C1C=C(c2ccc3c(c2)OCO3)C[C@@H](c2ccc3c(c2)OCO3)C1 | 6%[0.501 µM] | · | -11% | -14% | 22% | -20%
Fc1ccccc1Cn1nnc2c(-n3ccnc3)ncnc21 | -30% | -4% | 2% | 0% | -11% | 56µM*
N#Cc1ccccc1CSc1ccc(-c2nc3ccccc3[nH]2)cn1 | ? | 4.5µM* | 4% | -9% | -3% | -11%
CCn1nc(C(=O)Nc2ccccc2N2CCCC2)c2ccccc2c1=O | 25µM* | · | 40µM* | ? | ? | 35µM*
CSCc1nnc(NC(=O)c2ccc(S(=O)(=O)N(C)C)cc2)o1 | 1% | ? | -2% | 5% | 14% | 20µM*
CC(=O)C1=C(O)C(=O)N(c2cc(C(C)(C)C)on2)C1c1ccc(Br)cc1 (stereo not drawn) | 45µM* | -15% | -37% | 45µM* | 35% | ?
CC(c1cc2ccccc2o1)N(C)S(=O)(=O)c1cccs1 (stereo not drawn) | · | · | · | 17% | · | ·
O=[N+]([O-])c1cccc(-c2nnc3ccc4ccccc4n23)c1 | 14µM* | -18% | ? | -1% | -17% | ?
COc1cc(Cl)c(C)cc1NC(=O)Cn1nc2ccc(SC3CCCCC3)nn2c1=O | · | · | · | -24% | · | ·
COc1cc(CN2CCN(C(O)(c3ccccc3)c3ccccc3)CC2)cc(OC)c1OC | · | -6% | ? | 0% | -13% | 25µM*
CN(CCCNC(=O)C1CCC(=O)N1Cc1ccccc1Cl)c1ccccc1 (stereo not drawn) | 12% | 20% | -33% | ? | -3% | -27%
CC(C)(C)C1CCC(C(=O)OCC(=O)Nc2ccc3[nH]c(=O)[nH]c3c2)CC1 (stereo not drawn) | 45µM* | 21% | -2% | -7% | 16% | -3%
Cc1ccn2c(Nc3ccc4c(c3)OCCO4)c(-c3ccc(Cl)s3)nc2c1 | ? | · | -31% | ? | ? | ?
O=C(O)CCCCCN1C(=O)/C(=C\c2ccc(-c3ccc(Cl)cc3)o2)SC1=S | ? | 6.3µM* | ? | ? | 40µM* | 32µM*
CCOc1ccc(OCCSc2nc3ccccc3n2CC(O)CO)cc1 (stereo not drawn) | · | · | · | -30% | · | ·
CCC(CC)=NNc1ccc([N+](=O)[O-])cc1[N+](=O)[O-] | 9% | 9% | ? | -12% | 24% | -17%
COc1ccc(NCc2cc(=O)[nH]c3ccccc23)cc1 | ? | 2% | 79µM* | ? | -13% | ?
COC(=O)c1ccc(C(NC(=O)OCc2ccccc2)/C(I)=C/[C@@H](C)C(=O)NCc2ccc(C)o2)cc1 (stereo partly drawn) | · | 40µM* | · | · | · | ·
CNC(=O)N1CCC2(CC1)CN(C(C)=O)CC2COC (stereo not drawn) | · | · | · | 10% | · | ·
C=CCn1c(NC(=O)c2ccc(Br)o2)c(C(=O)OCC)sc1=S | 3.2µM* | ? | -30% | ? | -39% | 89µM*
Cn1nnnc1Sc1ncnc2scc(I)c12 | · | · | · | · | · | 79µM*
